Many of the other results were omitted from the sample, so hits are more common in it than they were.
Hedgehog inh: Sonic Hedgehog pathway inhibition; Shh-LIGHT2 Gli-luciferase reporter, 30 h; hit rate 2.1% among 22,000; inhibition, % (test concentration not listed);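 active = mean inhibition across valid replicates above about 65%, limit read from the data; inconclusive = mean under the limit, yet half or more replicates past it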;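 note: pathway switched on by Shh-conditioned medium diluted 1 in 25 in low serum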
MITF inhib: blocks MITF activity; TRPM1 promoter luciferase, luminescence, 24 h; inhibition, % (test concentration not listed); hit rate 0.28% among 37,000; AID 2240; in the data active = inhibition above about 85%; inconclusive = no clear call, values can overlap the other calls; inactive = below about 68%;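 note: human melanocyte line stably carrying TRPM1 promoter luciferase reporter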
BJeLR viability: lowers viability of BJeLR cells. viability loss activity score, % (test concentration not listed). hit rate 0.64% among 30,000. BJeLR fibroblasts viability, CellTiterGlo ATP luminescence, 48 h; HRASV12, hTERT and SV40 LT/ST transformed; in the data active = viability loss activity score above about 50%; inconclusive = no clear call, values can overlap the other calls; inactive = below about 35%;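 note: higher score means fewer live cells and less ATP luminescence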
Active calls of the source: *; ? = inconclusive; / = no result given; ! = a repeat was not active.

SMILES | Hedgehog inh | MITF inhib | BJeLR viability
COc1cc2c(cc1NC(=O)Cc1ccccc1)oc1ccccc12 | / | / | -1
CC(=O)Nc1ccc(S(=O)(=O)NCc2ccc(C(=O)NCc3ccccc3)cc2)cc1 | / | / | 2
O=C1NCCN/C1=C/C(=O)c1ccc(Br)cc1 | / | / | 20
CC(C)=CCc1c(O)cc(O)c2c1O[C@H](c1ccccc1)CC2=O | / | / | 2
C[C@H](CO)N1C[C@H](C)[C@H](CN(C)C(=O)NC2CCCCC2)Oc2c(NS(=O)(=O)c3ccc(Cl)cc3)cccc2C1=O | 100* | 15 | 5
CCc1cc(O)c(C)c(O)c1C=O | 3 | / | /
COc1ccc([N+](=O)[O-])cc1NC(=O)COc1ccc(C(C)(C)C)cc1Br | / | 89* | /
Cc1sc2c(c1C)c(=O)n(-c1ccc(Cl)cc1)c(=O)n2CC(=O)N1CCCCC1C (configuration not stated) | / | / | 1
CCN1CSC(=S)N(Cc2ccccc2)C1 | / | / | 54*
COC(=O)c1ccc(NC(=O)CC(CC(=O)O)c2ccccc2)cc1 (configuration not stated) | / | / | 3
C/C=C/C/C=C/CCC(=O)[C@H]1O[C@H]1C(N)=O | 78* | 101* | 6
COc1ccc(S(=O)(=O)Nc2cccc3c2O[C@H](CN(C)C(=O)NC2CCCCC2)[C@@H](C)CN([C@@H](C)CO)C3=O)cc1 | -42 | -10 | 0
Cc1cccc2sc(N(CCN(C)C)C(=O)c3ccc4ncsc4c3)nc12 | / | / | 9
Cc1cc(I)ccc1NC(=O)c1ccc(C(C)(C)C)cc1 | / | / | 5
S=C(NCCc1ccccc1)NCC(c1cccnc1)N1CCOCC1 (configuration not stated) | / | / | -5
CC1CCN(CN2C(=S)SC3=NC(=O)CCCN32)CC1 | / | / | 0
CCC(C(=O)NCc1ccccc1)n1c2ccccc2c2cn[nH]c(=O)c21 (configuration not stated) | / | / | -1
C=C(C)C(=O)O[C@H]1[C@H]2C(=C)C(=O)O[C@@H]2C[C@@H](C)/C=C/C(=O)[C@](C)(O)[C@@H]1OC(C)=O | -10 | 90* | 59*
N#CC1=C(N)Nc2c(c(=O)oc3ccccc23)C1c1ccc(Br)cc1 (configuration not stated) | 72* | 25 | 12
NC(N)=NN=Cc1c(Cl)cccc1Cl | 65* | 0 | -2
O=C(CCCOc1ccc(Cl)cc1Cl)Nc1nccs1 | / | / | 2
C[C@H](CO)N1C[C@H](C)[C@@H](CN(C)S(=O)(=O)c2ccc(Cl)cc2)Oc2c(NC(=O)C3CCCCC3)cccc2C1=O | -20 | -4 | 4
Cc1ccc(N=C2SCC(=O)N2C)cc1 | / | / | -2
O=C1C(c2c(O)[nH]c3ccccc23)=Nc2ccccc21 | -46 | -1 | 6
CC1(C)CC(=O)C=C(Sc2nc3ccccc3o2)C1 | 87* | 77 | 76*
SMILES | Hedgehog inh | MITF inhib | BJeLR viability
COC(=O)c1ccc2c(c1)N(C)C(=O)/C(=C/c1ccccc1OC)S2 | / | / | 0
O=C(c1cccnc1)N1CCN(C(c2ccccc2)c2ccccc2)CC1 | / | / | 1
COc1ccc(Cl)cc1NC(=O)Cn1cnc2sc3c(c2c1=O)CCC(C)C3 (configuration not stated) | / | 36 | /
O=C(/C=C/c1ccccc1)Oc1ccccc1 | / | 8 | -1
Cc1oc2c(c1C(=O)NCCCn1ccnc1)C(=O)c1ccccc1C2=O | 110* | 66 | 30
CCc1ccccc1NC(=O)C(C)Oc1ccccc1 (configuration not stated) | / | / | -4
Cc1cc2c(C(C)C)c(O)c(O)c(C=O)c2c(O)c1-c1c(C)cc2c(C(C)C)c(O)c(O)c(C=O)c2c1O | 68*! | 31 | -7
CCN1C(=O)N/C(=C/c2cn(Cc3ccccc3)c3ccccc23)C1=O | / | / | 6
COc1cc(O)c(C(=O)CCc2ccccc2)c(O)c1Cc1ccccc1O | 5 | 108* | 7
O=C(O)C1CSC(c2ccccc2Cl)N1C(=O)c1ccccc1F (configuration not stated) | / | / | -2
COC(=O)c1ccccc1NC(=O)CSc1nc2ccsc2c(=O)n1-c1ccc(C)c(C)c1 | / | / | -5
COc1ccccc1N(CC(O)CN1CCOCC1)S(=O)(=O)c1ccc(C)cc1 (configuration not stated) | / | / | 3
COc1ccc(S(=O)(=O)Nc2cccc3c2O[C@@H](CN(C)CC2CCCCC2)[C@H](C)CN([C@@H](C)CO)C3=O)cc1 | -67 | 2 | -4
CC(Oc1ccccc1)C(=O)Nc1cc([N+](=O)[O-])ccc1O (configuration not stated) | / | 100* | /
C[C@@H]1CN([C@H](C)CO)C(=O)c2cc(NC(=O)c3ccncc3)ccc2O[C@H]1CN(C)Cc1ccc(Cl)c(Cl)c1 | / | -9 | 0
C=CCN1C(=O)C2(C(C#N)=C(N)Oc3c2c(=O)oc2ccccc32)c2ccccc21 (configuration not stated) | -32 | -5 | 4
COc1ccc(C(c2ccc3cccnc3c2O)N2CCOCC2)cc1 (configuration not stated) | 68* | 51 | 30
O=C1C[C@H](c2ccccc2)Oc2c(Cc3ccccc3O)c(O)cc(O)c21 | -25 | 92* | 10
CC1(C)CC[C@]2(C(=O)O)CC[C@]3(C)C(=CCC4[C@@]5(C)CC[C@H](O[C@@H]6OC[C@H](O)[C@H](O)[C@H]6O)[C@@](C)(CO)C5CC[C@]43C)C2C1 (some centres not stated) | 79* | 16 | -2
C[C@@H]1CN([C@@H](C)CO)C(=O)c2cccc(NS(=O)(=O)c3ccc(Cl)cc3)c2O[C@@H]1CN(C)C(=O)Nc1ccc(C(F)(F)F)cc1 | -9 | 88* | -1
COc1cc2c(cc1OC)[C@@H]1C(=O)c3ccc4c(c3O[C@@H]1CO2)C=CC(C)(C)O4 | 32 | 100* | 5
CCN(CC)C(=S)Oc1ccc(C(=O)Nc2cccc3ccccc23)cc1 | / | / | 9
COc1cc(CO)ccc1OCc1cccc(C(=O)O)c1 | / | 93* | /
COc1ccc(OC)c(S(=O)(=O)NCc2cn3ccccc3n2)c1 | / | / | -5
CCc1ccc(NC(=O)Cn2nc(-c3ccc(OC)cc3)ccc2=O)cc1 | / | / | -8
SMILES | Hedgehog inh | MITF inhib | BJeLR viability
O=C(NCc1ccc2c(c1)OCO2)c1nnc(-c2ccccc2)o1 | / | / | 2
CC1(C)CC[C@]2(C(=O)O[C@@H]3O[C@H](CO)[C@@H](O)[C@H](O)[C@H]3O)CC[C@]3(C)C(=CCC4[C@@]5(C)CC[C@H](O[C@@H]6OC[C@H](O)[C@H](O)[C@H]6O[C@@H]6O[C@H](CO)[C@@H](O)[C@H](O)[C@H]6O[C@@H]6OC[C@H](O)[C@H](O)[C@H]6O)[C@@](C)(CO)C5CC[C@]43C)C2C1 (some centres not stated) | -9 | -12 | -10
C[C@H](CO)N1C[C@H](C)[C@H](CN(C)Cc2ccc(Cl)c(Cl)c2)Oc2ccc(NC(=O)c3ccncc3)cc2C1=O | 86* | 15 | -2
C[C@@H]1CN([C@H](C)CO)C(=O)c2cccc(NS(=O)(=O)c3ccc(Cl)cc3)c2O[C@@H]1CN(C)C(=O)Nc1ccc(C(F)(F)F)cc1 | -13 | 28 | -7
COc1ccc(OC)c(-n2c(=S)[nH]c3cc(C(=O)N4CCC(C(N)=O)CC4)ccc3c2=O)c1 | -23 | 6 | 0
C=CS(=O)(=O)c1ccc(OC)c(N)c1 | 83* | 58 | 4
CC(C)(C)c1ccc(-c2[nH]nc(NS(=O)(=O)c3ccccc3)c2Br)cc1 | 95* | 13 | 1
CCc1nnc2c3c(-c4ccc(F)cc4)c(C)sc3ncn12 | / | / | -1
CCN1/C(=C\C(=S)Nc2ccccc2)Sc2ccccc21 | -115 | -4 | 0

Compound activity deposited in PubChem BioAssay by Broad Institute.
